Structures are written as SMILES. Records with an inconclusive call do not appear. Activity calls are given as the source filed them. How the source made its calls: active means hit-call score of the fitted dose curve at least 0.9, where 1 is the maximum; inconclusive means response in the unintended direction; inactive means score below 0.9.

Experiment [1] concerns the target human Esterase Plasma (ES), BCHE (gene 590) (UniProt P06276). As to the kind of experiment: NVS_ENZ_hES: NovaScreen (NVS) Enzymatic Assay for human Esterase Plasma (ES) (AID 2283157). The method, boiled down:
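Esterase from human plasma, cell-free, colorimetric absorbance read 0.25 h after dosing. Screened at 25 uM in duplicate, with threshold-passing chemicals run in concentration-response up to 50 uM; loss of signal fitted versus DMSO.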

Experiment [2] has as its target human Opioid Receptor Mu (Opiate Mu), OPRM1 (gene 4988) (UniProt P35372). As to the kind of experiment: NVS_GPCR_hOpiate_mu: NovaScreen (NVS) G Protein-Coupled Receptor Assay for human Opioid Receptor Mu (Opiate Mu) (AID 2283290).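 Further: hits lower bound tracer signal versus DMSO meaning displacement of the ligand.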 The method, boiled down: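 Here, radioligand binding to CHO-extracted receptor was measured after 2.5 h using filter-based scintillation detection. Initial single-concentration screening used 25 uM in duplicate with plate controls; confirmed actives went to concentration-response testing.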

Experiment [3] concerns the target human Vascular Endothelial Growth Factor Receptor 1 (VEGFR1), FLT1 (gene 2321) (UniProt P17948). Description: NVS_ENZ_hVEGFR1: NovaScreen (NVS) Enzymatic Assay for human Vascular Endothelial Growth Factor Receptor 1 (VEGFR1) (AID 2283226). An outline of the steps: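 Cell-free assay of recombinant human VEGFR1 kinase with substrate, measured 1 h after dosing; fluorescence with electrophoretic mobility-shift separation of substrate and product, referenced to DMSO; primary screen at 25 uM in duplicate, actives then run in concentration series.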

For experiment [4], the target named is human Adenosine A1 Receptor (AdoRA1), ADORA1 (gene 134) (UniProt P30542). Description: NVS_GPCR_hAdoRA1: NovaScreen (NVS) G Protein-Coupled Receptor Assay for human Adenosine A1 Receptor (AdoRA1) (AID 2283254). As for the experimental part:
NVS_GPCR_hAdoRA1 is a biochemical, single-readout assay that uses extracted gene-proteins from Human cortical membranes in a tissue-based cell-free assay. Measurements were taken 1 hour after chemical dosing in a 96-well plate.NVS_GPCR_hAdoRA1 is one of one assay component(s) measured or calculated from the NVS_GPCR_hAdoRA1 assay. It is designed to make measurements of radioligand binding, a form of binding reporter, as detected with scintillation counting signals by Filter-based radiodetection technology.Data from the assay component NVS_GPCR_hAdoRA1 was analyzed into 1 assay endpoint. This assay endpoint, NVS_GPCR_hAdoRA1, was analyzed in the positive analysis fitting direction relative to DMSO as the negative control and baseline of activity. Using a type of binding reporter, loss-of-signal activity can be used to understand changes in the binding as they relate to the gene ADORA1. Furthermore, this assay endpoint can be referred to as a primary readout, because the performed assay has only produced 1 assay endpoint. To generalize the intended target to other relatable targets, this assay endpoint is annotated to the gpcr intended target family, where the subfamily is rhodopsin-like receptor. […]

For experiment [5], the target named is human Phosphoinositide 3-kinase alpha (PI3Ka), PIK3CA (gene 5290) (UniProt P42336). Description: NVS_ENZ_hPI3Ka: NovaScreen (NVS) Enzymatic Assay for human Phosphoinositide 3-kinase alpha (PI3Ka) (AID 2283196). An outline of the steps:
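Duplicate single-point screen (25 uM), then singleton dose-response (max 50 uM) for compounds meeting the threshold. Cell-free kinase reaction, 1 h; fluorescent mobility-shift readout.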

The target in experiment [6] is human Protein Tyrosine Phosphatase Non-receptor Type 6 (PTPN6), PTPN6 (gene 5777) (UniProt P29350). Description: NVS_ENZ_hPTPN6: NovaScreen (NVS) Enzymatic Assay for human Protein Tyrosine Phosphatase Non-receptor Type 6 (PTPN6) (AID 2283210). The method, boiled down:
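Cell-free assay with recombinant PTPN6 expressed in SF9 cells, fluorescent substrate, product separated from substrate by electrophoretic mobility shift; read 1.33 hours after dosing. Primary screen in duplicate at 25 uM, actives retested in concentration series; DMSO baseline.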

Chain of human Esterase Plasma (ES), BCHE (gene 590) (P06276 whole entry, looked up): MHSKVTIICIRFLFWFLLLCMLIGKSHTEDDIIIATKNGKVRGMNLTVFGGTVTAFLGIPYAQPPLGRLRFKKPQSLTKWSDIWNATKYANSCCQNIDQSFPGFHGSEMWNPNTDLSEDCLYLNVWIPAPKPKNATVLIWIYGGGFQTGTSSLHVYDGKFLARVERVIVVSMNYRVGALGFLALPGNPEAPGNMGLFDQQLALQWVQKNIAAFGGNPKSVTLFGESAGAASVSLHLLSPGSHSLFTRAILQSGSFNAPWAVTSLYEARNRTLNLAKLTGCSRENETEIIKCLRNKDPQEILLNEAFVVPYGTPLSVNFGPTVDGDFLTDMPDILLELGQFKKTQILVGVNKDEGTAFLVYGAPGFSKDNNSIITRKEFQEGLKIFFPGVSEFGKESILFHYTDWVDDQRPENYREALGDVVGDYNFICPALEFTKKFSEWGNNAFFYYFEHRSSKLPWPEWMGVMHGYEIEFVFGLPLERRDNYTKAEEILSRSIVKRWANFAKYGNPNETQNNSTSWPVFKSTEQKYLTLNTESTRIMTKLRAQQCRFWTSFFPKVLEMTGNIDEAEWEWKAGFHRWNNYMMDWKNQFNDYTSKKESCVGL
Chain of human Opioid Receptor Mu (Opiate Mu), OPRM1 (gene 4988) (P35372 whole entry, looked up): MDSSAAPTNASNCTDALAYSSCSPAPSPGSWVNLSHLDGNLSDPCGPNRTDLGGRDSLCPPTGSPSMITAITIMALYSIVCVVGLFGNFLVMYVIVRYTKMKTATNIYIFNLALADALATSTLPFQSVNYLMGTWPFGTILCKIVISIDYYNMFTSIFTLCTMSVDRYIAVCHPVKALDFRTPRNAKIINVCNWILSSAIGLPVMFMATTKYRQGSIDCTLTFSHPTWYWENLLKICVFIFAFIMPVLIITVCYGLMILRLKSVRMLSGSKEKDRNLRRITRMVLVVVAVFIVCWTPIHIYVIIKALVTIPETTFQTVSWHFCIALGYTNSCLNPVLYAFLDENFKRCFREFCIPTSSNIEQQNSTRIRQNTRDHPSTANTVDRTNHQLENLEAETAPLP
Chain of human Vascular Endothelial Growth Factor Receptor 1 (VEGFR1), FLT1 (gene 2321) (P17948 whole entry, looked up): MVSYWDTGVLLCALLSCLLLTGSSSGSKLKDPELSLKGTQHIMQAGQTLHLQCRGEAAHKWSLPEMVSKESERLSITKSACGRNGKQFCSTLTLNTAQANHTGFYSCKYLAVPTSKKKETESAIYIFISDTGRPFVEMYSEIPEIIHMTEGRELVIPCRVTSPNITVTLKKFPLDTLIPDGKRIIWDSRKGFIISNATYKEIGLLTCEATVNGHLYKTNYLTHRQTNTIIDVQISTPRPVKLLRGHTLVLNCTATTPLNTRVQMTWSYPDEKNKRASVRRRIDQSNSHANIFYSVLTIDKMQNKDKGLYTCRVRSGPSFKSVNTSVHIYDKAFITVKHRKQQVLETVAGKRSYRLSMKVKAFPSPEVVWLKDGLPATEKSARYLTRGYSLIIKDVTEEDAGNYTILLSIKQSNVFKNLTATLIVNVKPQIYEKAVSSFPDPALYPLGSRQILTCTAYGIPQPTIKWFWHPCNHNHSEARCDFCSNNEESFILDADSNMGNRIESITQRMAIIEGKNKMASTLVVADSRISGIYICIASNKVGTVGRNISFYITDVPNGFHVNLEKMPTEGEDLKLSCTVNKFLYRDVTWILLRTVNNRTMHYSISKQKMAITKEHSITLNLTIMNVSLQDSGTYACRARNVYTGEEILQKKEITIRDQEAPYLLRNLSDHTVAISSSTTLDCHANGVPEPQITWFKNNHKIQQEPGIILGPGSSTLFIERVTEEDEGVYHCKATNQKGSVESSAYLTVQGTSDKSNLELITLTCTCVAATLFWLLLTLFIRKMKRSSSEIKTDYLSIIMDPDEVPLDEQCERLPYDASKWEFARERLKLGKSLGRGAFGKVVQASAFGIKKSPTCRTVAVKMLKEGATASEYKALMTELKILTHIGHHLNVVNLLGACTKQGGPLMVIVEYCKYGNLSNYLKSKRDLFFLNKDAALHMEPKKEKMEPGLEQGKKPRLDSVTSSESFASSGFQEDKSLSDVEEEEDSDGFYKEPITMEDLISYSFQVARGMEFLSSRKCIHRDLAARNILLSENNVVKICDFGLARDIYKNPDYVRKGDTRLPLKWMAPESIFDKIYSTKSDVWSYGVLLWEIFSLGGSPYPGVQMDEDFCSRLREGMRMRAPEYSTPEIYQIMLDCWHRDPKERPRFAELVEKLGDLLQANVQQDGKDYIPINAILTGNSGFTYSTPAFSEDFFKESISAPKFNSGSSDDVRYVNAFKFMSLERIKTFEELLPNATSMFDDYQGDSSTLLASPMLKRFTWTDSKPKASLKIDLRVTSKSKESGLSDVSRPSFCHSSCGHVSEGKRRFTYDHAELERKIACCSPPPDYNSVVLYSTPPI
Chain of human Adenosine A1 Receptor (AdoRA1), ADORA1 (gene 134) (P30542 whole entry, looked up): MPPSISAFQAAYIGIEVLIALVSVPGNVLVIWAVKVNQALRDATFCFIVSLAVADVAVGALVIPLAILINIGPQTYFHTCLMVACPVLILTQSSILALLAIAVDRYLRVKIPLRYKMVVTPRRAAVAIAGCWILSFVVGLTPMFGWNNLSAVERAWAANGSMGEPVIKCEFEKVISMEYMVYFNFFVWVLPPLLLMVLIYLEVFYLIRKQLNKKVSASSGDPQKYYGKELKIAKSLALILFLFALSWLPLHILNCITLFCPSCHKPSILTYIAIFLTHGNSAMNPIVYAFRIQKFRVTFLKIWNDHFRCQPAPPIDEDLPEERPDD
Chain of human Phosphoinositide 3-kinase alpha (PI3Ka), PIK3CA (gene 5290) (P42336 whole entry, looked up): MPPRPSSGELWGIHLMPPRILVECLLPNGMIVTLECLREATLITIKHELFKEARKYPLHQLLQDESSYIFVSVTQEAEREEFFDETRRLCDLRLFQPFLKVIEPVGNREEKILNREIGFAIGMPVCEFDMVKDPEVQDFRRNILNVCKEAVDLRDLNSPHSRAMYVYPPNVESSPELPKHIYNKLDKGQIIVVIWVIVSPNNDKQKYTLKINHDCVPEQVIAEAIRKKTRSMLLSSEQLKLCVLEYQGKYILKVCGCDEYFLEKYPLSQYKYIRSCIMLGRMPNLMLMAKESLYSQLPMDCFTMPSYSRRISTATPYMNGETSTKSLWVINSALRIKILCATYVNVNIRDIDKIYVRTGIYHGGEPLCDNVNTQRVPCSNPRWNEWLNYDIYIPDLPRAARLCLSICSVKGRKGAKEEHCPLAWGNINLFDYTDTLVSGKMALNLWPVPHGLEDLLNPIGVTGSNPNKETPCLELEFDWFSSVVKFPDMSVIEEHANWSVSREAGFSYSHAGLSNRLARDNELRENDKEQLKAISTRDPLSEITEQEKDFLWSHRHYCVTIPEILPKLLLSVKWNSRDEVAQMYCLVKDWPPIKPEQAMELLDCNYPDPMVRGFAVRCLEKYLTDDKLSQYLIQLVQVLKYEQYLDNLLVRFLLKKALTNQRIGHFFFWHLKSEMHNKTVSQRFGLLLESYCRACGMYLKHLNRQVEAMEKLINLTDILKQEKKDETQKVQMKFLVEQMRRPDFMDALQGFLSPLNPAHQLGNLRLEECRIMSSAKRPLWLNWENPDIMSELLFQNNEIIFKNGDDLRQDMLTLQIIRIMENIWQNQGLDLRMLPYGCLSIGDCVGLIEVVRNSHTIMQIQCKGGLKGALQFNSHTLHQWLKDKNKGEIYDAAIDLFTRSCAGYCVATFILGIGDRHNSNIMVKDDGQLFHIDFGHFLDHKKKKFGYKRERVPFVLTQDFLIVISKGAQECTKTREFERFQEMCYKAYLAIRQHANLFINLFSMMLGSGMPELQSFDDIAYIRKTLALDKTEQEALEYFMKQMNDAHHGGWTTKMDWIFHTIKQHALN
Chain of human Protein Tyrosine Phosphatase Non-receptor Type 6 (PTPN6), PTPN6 (gene 5777) (P29350 whole entry, looked up): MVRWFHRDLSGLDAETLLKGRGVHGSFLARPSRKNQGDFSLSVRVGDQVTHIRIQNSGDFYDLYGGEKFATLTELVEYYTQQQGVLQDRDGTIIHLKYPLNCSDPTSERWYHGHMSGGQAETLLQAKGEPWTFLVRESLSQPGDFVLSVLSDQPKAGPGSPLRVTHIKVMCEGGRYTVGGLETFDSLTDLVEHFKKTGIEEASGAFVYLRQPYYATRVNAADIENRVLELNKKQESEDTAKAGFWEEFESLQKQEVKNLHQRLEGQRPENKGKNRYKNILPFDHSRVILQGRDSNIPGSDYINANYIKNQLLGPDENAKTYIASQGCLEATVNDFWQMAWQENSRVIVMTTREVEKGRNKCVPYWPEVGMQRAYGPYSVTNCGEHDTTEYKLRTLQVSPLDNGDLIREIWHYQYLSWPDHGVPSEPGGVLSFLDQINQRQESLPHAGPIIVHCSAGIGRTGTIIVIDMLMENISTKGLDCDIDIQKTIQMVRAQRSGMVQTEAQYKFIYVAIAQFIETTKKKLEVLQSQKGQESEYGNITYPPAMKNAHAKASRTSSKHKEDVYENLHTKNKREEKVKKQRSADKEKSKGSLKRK

Take `O=C1OC2(c3cc(Br)c(O)c(Br)c3Oc3c2cc(Br)c(O)c3Br)c2c(Cl)c(Cl)c(Cl)c(Cl)c21`: the result in experiment [1] was inactive. For the same molecule, in experiment [2], the AC50 was 0.0961 µM (active). `CCn1c2ccccc2c2cc(N)ccc21`: the half-maximal activity concentration (AC50) in experiment [1] was 27.1 µM (active).

On to `COc1cc2ncnc(Nc3cccc(Cl)c3)c2cc1OC`, for which the results for the AC50 in experiment [3], in experiment [4] and in experiment [2] were 1.27 µM (active), 9.94 µM (active) and 4.36 µM (active), respectively. `CC(=O)/C=C/C1=C(C)CCCC1(C)C`: the molecule was called inactive in experiment [5]. Still for that read-out and setting: in the case of `CCCCC(CC)COCCC#N` (stereo unspecified) it was “inactive”.

As for `O=C(O)c1ccc([N+](=O)[O-])cc1`, the molecule was classed as inactive in experiment [6].

For the molecule `c1ccc2c(c1)c1cccc3ccc4cccc2c4c31`, the call in experiment [3] was inactive.

On to `Cc1c(Cl)c(=O)oc2cc(O)ccc12`, for which the outcome in experiment [4] was inactive.

Broadly, the AC50 is the midpoint of the concentration-response curve, whichever way the signal moves.

These data come from PubChem BioAssay (EPA / NIEHS).
